Reference: PubChem BioAssay (EPA / NIEHS)
Active and inactive are the calls of the source. The calls were made as follows: active = hit-call score of the fitted dose curve at least 0.9, where 1 is the maximum; inactive = score below 0.9.

read-out: Protein phosphatase 2A (PPP2R4), PTPA (gene 5524); test: LTEA_HepaRG_PPP2R4: Life Technologies and Expression Analysis (LTEA) Assay for Protein phosphatase 2A (PPP2R4) using HepaRG (AID 2283522); conditions: mRNA level, 48 h; actives raise or lower the signal
Procedure: LTEA_HepaRG is a cell based, multiplexed-readout assay that uses HepaRG, a human liver cell line, with measurements taken at 48 hours after chemical dosing on a 96-well plate.LTEA_HepaRG_PPP2R4 is one of 102 assay component(s) measured in the LTEA HepaRG cell culture assay. It is a marker of Cell proliferation, survival, death.Data from the assay component LTEA_HepaRG_PPP2R4 was analyzed into 1 endpoint. This assay endpoint, LTEA_HepaRG_PPP2R4, was analyzed with bidirectional fitting relative to DMSO as the negative control and baseline of activity. Using a type of inducible reporter, measures of mRNA induction for gain or loss-of-signal activity can be used to understand regulation of transcription factor activity. To generalize the intended target to other relatable targets, this assay endpoint is annotated to the phosphatase intended target family, where the subfamily is serine/threonine phosphatase.
A total of 1060 chemcials from the ToxCast library were tested in eight-point concentration-response experiments. Cell culture and cytotoxicity assays were conducted at Thermo Fisher Scientific's Custom Services facility (Madison, WI). A single lot of human HepaRG cells (Thermo Fisher Scientific, Frederick, MD) was used for the cell culture experiments. 96-well format collagen type I coated plates of human HepaRG cells were prepared using established methods. Briefly, cryopreserved HepaRG cells were thawed, plated at a density of approximately 100,000 cells/well in HepaRG Thaw, Plate, and General Purpose media (HPRG770, Thermo Fisher Scientific), and incubated for 48 hours. 0.5% DMSO was selected as vehicle control to balance the requisite need of DMSO in HepaRG cultures to maintain differentiation (for example, baseline metabolism, proportions of hepatocytes vs. cholangiocytes), while enabling further hepatic receptor pathway activation (for example, PXR and CAR) in response to chemical exposure. 48 hours after plating, the culture medium was replaced with HepaRG Serum-Free Incudtion Media. Cells were exposed to each test chemical in duplicate and maintained in CO2 incubators for another 48 hours. Chemical plates were thawed to room temperature and 200x concentrations of treatment groups were prepared. 8-point conentration-reponse curves were made with the highest exposure at 100 uM, followed by half-log dilutions, all in 0.5% DMSO. Each test plate contained variouse controls, induction positive controls (1mM phenobarbital), cytotoxicity positive controls ([…] aflatoxin B1), vehicle controls (0.5% DMSO), and total lysis controls (0.5% DMSO). Cell morphology images were taken using an Essen IncuCyte FLR automated microscope, with six 96-well plates imaged in about 24 minutes. Images were captured and exported and JPEG files. Spent culture media was transfered to black-well plates for the LDH assay, and remaining media was sorted at -80 C for later use. Cells were treated with RLT buffer and frozen until shipped for gene expression analysis. Total RNA was isolated from the cell suspension in 75 uL of Buffer RLT (Qiagen, Germantown, MD 20874) by Quintiles/Expression Analysis (Durham, NC) using a custom isolation procedure. Total RNA from each plate well was transferred to a preamplification plate. Fluidigm's 96.96 Dynamic ArrayTM (Fluidigm, Amsterdam, the Netherlands) technology was used for gene expression analyses by quantitative reverse transcription polymerase chain reaction (qRT-PCR, performed by Quintiles/Expression Analysis, Durham, NC)89. Standard TaqManTM Assays (Applied Biosystems/ThermoFisher Scientific, Foster City, CA) were used to assess the expression of 93 genes selected based on their selectivity and sensitivity to important hepatic receptors known to be modulated by environmental chemicals; importance in human hepatocyte functionality; and hepatotoxicity. […]

SMILES	outcome	AC50
COc1cc(C=O)cc2c1[C@H](COC(N)=O)[C@]1(OC(C)=O)ON2C[C@H]2[C@@H]1N2C(C)=O	inactive	
O=P(OCCCl)(OCCCl)OCCCl		50 µM (active)
CC(C)(C)OOC(C)(C)CCC(C)(C)OOC(C)(C)C	inactive	
CCCCCCCCCCCCCN1CC(C)OC(C)C1 (stereo not given)	inactive	
CN(C)[C@@H]1C(=O)C(C(N)=O)=C(O)[C@@]2(O)C(=O)C3=C(O)c4c(O)cccc4[C@@](C)(O)[C@H]3C[C@@H]12	inactive	
CN(C)c1ccc(C(=O)c2ccc(N(C)C)cc2)cc1	inactive	
Nc1ccc(N=Nc2ccccc2)cc1		21.1 µM (active)
[As]#[In]	inactive	
C[N+](C)(C)CC1CO1 (stereo not given)	inactive	
Brc1ccc(Oc2ccccc2)cc1	inactive	
CC(C)(O)c1cnn2c(-c3ccc(F)c(-c4c(F)cccc4C#N)c3)cnc2n1	inactive	
CCOc1cccc(C2(N3CCN(c4ccccc4)CC3)CCC(C)CC2)c1 (stereo not given)	inactive	
c1ccc2c(c1)-c1cccc3cccc-2c13	inactive	
Nc1ccc([N+](=O)[O-])cc1	inactive	
O=C1CCCO1	inactive	
O=C(Oc1ccc(Br)cc1)N1CCN2CCC1CC2	inactive	
Clc1ccc(C(c2ccc(Cl)cc2)C(Cl)Cl)cc1	inactive	
OCCOCCO	inactive	
CCCCOC(=O)c1ccccc1C(=O)OCc1ccccc1		0.349 µM (active)
COP(=S)(OC)SCN1C(=O)c2ccccc2C1=O	inactive	

SMILES	outcome	AC50
Oc1ccc2ccc3cccc4ccc1c2c34	inactive	
OCCCl	inactive	
CC(C)COC(=O)c1ccccc1C(=O)OCC(C)C	inactive	
C=CCc1ccc2c(c1)OCO2	inactive	
Cn1cc(-c2ccccc2)c(=O)c(-c2cccc(C(F)(F)F)c2)c1	inactive	
Cc1cc(N=Nc2ccccc2C)ccc1N		2.35 µM (active)
CC(C)(C)C(O)(CCc1ccc(Cl)cc1)Cn1cncn1 (stereo not given)		50 µM (active)
CC(C)N(Cc1ccccc1)C(=O)C(C)(C)C	inactive	
CCNS(=O)(=O)C(F)(F)C(F)(F)C(F)(F)C(F)(F)C(F)(F)C(F)(F)C(F)(F)C(F)(F)F	inactive	
CC(O)CCO (stereo not given)	inactive	
CCC[CH2][Sn]([Cl])([CH2]CCC)[CH2]CCC	inactive	
CNC(=O)Oc1cccc2c1OC(C)(C)C2	inactive	
O=[N+]([O-])c1ccc(Oc2ccc(Cl)cc2Cl)cc1	inactive	
O=Cc1ccco1	inactive	
Nc1ccc(Cc2ccc(N)cc2)cc1	inactive	
COC(=O)c1ccccc1N	inactive	
Cc1ccc(N)c(N)c1	inactive	
Clc1ccc(C(c2ccc(Cl)cc2)C(Cl)(Cl)Cl)cc1	inactive	
C[C@]12C=CC3=C4CCC(=O)C=C4CC[C@H]3[C@@H]1CC[C@@H]2O	inactive	
CN(C)C(=O)Nc1ccc(Cl)cc1	inactive	
